The other results are listed elsewhere or left out. Results filed as inconclusive are left out. The source made the active and inactive calls.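 How the source made its calls: active means compounds lowering PCK1 expression whose fitted half-maximal concentration is at most twice the top tested dose; inconclusive means flat fit with moderate opposite-direction effect, or poor fit; inactive means the rest.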
Assay: hepatocyte PCK1 gene expression decrease – cell-based, primary mouse hepatocytes, RT-qPCR, cherry-pick, PGC-1a acetylation activator project, dose response (AID 743465);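 further: values are delta delta Ct of PCK1 relative to GAPDH; higher delta delta Ct means lower PCK1 expression so positive values indicate hits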
Settings: PCK1 mRNA qPCR, forskolin-stimulated; series mostly up to 26 µM; PCK1 expression decrease: at the top concentration

Row | Compound | PCK1 expression decrease
1 | CCOc1ccccc1CN1CCN(C2CCC2)CC1CCO (centres undefined) | 32.8 unspecified (inactive)
2 | Cc1cc(C(=O)NNS(=O)(=O)c2ccccc2C(F)(F)F)nn1C(C)(C)C | 43.1 unspecified (inactive)
3 | CCCCC(=O)Nc1ccc(C(=O)NCCCn2ccnc2)cc1 | 19.7 unspecified (inactive)
4 | O=C(NCc1ccccc1)C(c1ccccc1)N(C(=O)c1csnn1)c1ccc(F)cc1 (centres undefined) | 318 unspecified [at 8 µM] (inactive)
5 | CCC(C)(C)n1nnnc1C(c1ccccc1OC)N1CCSCC1 (centres undefined) | 105 unspecified (inactive)
6 | Cc1cc(C)c2c(-n3cccc3)c(C(=O)NNS(=O)(=O)c3ccc(F)cc3)sc2n1 | 9.38 unspecified (inactive)
7 | Cc1ccc(OCC(=O)NCCCNC(=O)c2cccnc2)cc1C | 52.7 unspecified (inactive)
8 | CCOC(=O)c1c(NC(=O)CSc2cn(CC)c3ccccc23)sc2c1CCC2 | 44 unspecified (inactive)
9 | Cc1ccc(S(=O)(=O)Nc2ccc3c(c2)C(=O)N([C@@H](C)CO)C[C@@H](C)[C@H](CN(C)C(=O)Nc2cccc4ccccc24)OCCCC[C@H](C)O3)cc1 | 17.2 unspecified (inactive)
10 | COc1ccc(-n2nnnc2CNC(=O)c2ccc3ccccc3c2)cc1 | 3.44 unspecified (inactive)
11 | COc1ccc(Nc2nnc(C)c3ccccc23)cc1 | 25.2 unspecified (inactive)
12 | CC(C)CCNc1nc(N2CCCC2)c2c(c1C#N)CCN(C)C2 | 96 unspecified (inactive)
13 | O=C(NCCC1CCCCN1S(=O)(=O)c1cccs1)C(=O)Nc1ccc(F)cc1F (centres undefined) | -10.4 unspecified (inactive)
14 | CCOC(=O)c1c(-c2ccc(C)cc2C)csc1NC(=O)CSc1nnnn1C | 86.5 unspecified (inactive)

Reference: PubChem BioAssay AID743465 (Broad Institute, 2014)
